Results published in PubChem BioAssay AID2316 (Broad Institute, 2010).
The whole screen tested about 29,000 compounds, of which fewer than 10 were called active. No rule for the calls is given here. A selection follows.

Experiment: activators reversing PD-1 mediated T-cell inhibition, primary screen, luminescence, primary human CD4 T cells, PD-L1 beads (AID 2316);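 also: 0% = median vehicle wells and 100% = positive control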
Settings: CellTiter-Glo 96 h, active compounds read high

| SMILES | activation |
| --- | --- |
| C[C@@H]1CCCCO[C@@H](CN(C)C(=O)CCCN(C)C)[C@@H](C)CN([C@H](C)CO)C(=O)c2cc(NC(=O)Nc3ccc(F)cc3)ccc2O1 | 0.492% (inactive) |
| C[C@@H]1CCCCO[C@@H](CN(C)S(=O)(=O)c2cccs2)[C@@H](C)CN([C@H](C)CO)C(=O)c2cc(NC(=O)Nc3ccc4c(c3)OCO4)ccc2O1 | -0.659% (inactive) |
| C[C@H](CO)N1C[C@H](C)[C@@H](CN(C)Cc2ccccc2)Oc2c(NC(=O)C3CCOCC3)cccc2C1=O | -1.74% (inactive) |
| COC(=O)c1scc(S(=O)(=O)C(C)(C)C)c1-n1cccc1 | -0.136% (inactive) |
| COc1cc(/C=C/C(=O)O[C@@H]2O[C@H](CO[C@@H]3O[C@H](CO)[C@@H](O)[C@H](O)[C@H]3O)[C@@H](O)[C@H](O)[C@H]2OC(=O)/C=C/c2cc(OC)c(O)c(OC)c2)cc(OC)c1O | -0.424% (inactive) |
| O=C(CCCN1C(=O)c2ccccc2C1=O)Nc1cccc2c1CCCC2 | 1.14% (inactive) |
| CCC1(C)C(=O)C=C2C(=COC(C)=C2C)C1O (centres undefined) | 0.686% (inactive) |
| CCCOc1ccc(C(=O)C2C(=O)C(=O)N(c3nc(C)c(C(=O)OC)s3)C2c2ccco2)cc1 (centres undefined) | 1.4% (inactive) |
| Cc1ccc(S(=O)(=O)Nc2cccc3c2O[C@@H](CN(C)CC2CCCCC2)[C@H](C)CN([C@@H](C)CO)C3=O)cc1 | 3.09% (inactive) |
| C[C@H]1CN([C@@H](C)CO)C(=O)Cc2cc(NC(=O)Nc3ccc(F)cc3)ccc2O[C@@H]1CN(C)C(=O)NC1CCCCC1 | 0.349% (inactive) |
| COc1ccc(S(=O)(=O)NCc2ccccn2)cc1I | 1.57% (inactive) |
| C[C@H](CO)N1C[C@H](C)[C@@H](CN(C)Cc2ccccc2)Oc2ccc(NC(=O)CCCN(C)C)cc2C1=O | 1.04% (inactive) |
| Cc1noc(C)c1NC(=O)Nc1ccc2c(c1)C(=O)N([C@H](C)CO)C[C@H](C)[C@@H](CN(C)C(=O)Nc1ccccc1)O2 | 1.04% (inactive) |
| C[C@H](CO)N1C[C@H](C)[C@H](CN(C)Cc2ccc3c(c2)OCO3)Oc2c(cccc2N(C)C)C1=O | 0.478% (inactive) |
| C[C@H]1CN([C@@H](C)CO)C(=O)c2cccc(NC(=O)CCCCCC(=O)Nc3ccccc3N)c2O[C@@H]1CN(C)CC1CCCCC1 | 0.769% (inactive) |
| CS(=O)(=O)N(CC(=O)NC1CC1)c1ccc(Cl)c(C(F)(F)F)c1 | -0.255% (inactive) |
| CCOC(=O)c1cnn2c(C(F)(F)F)cc(C)nc12 | 0.193% (inactive) |
| COC(=O)c1ccccc1NC(=O)C(C)Oc1ccccc1F (centres undefined) | 2.99% (inactive) |
| COc1ccc(N2C(=O)CC(SCC(=O)Nc3ccccc3F)C2=O)cc1 (centres undefined) | 1.75% (inactive) |
| COc1ccc(C)cc1S(=O)(=O)N(C)CC(=O)Nc1ccc(Br)cc1F | 1.42% (inactive) |
| Cc1ccc(S(=O)(=O)Nc2ccc3c(c2)C(=O)N([C@H](C)CO)C[C@H](C)[C@@H](CN(C)C(=O)Nc2ccc4c(c2)OCO4)OCCCC[C@@H](C)O3)cc1 | 0.503% (inactive) |
| CCCCn1c(O)c(C#N)c(C)cc1=O | 1.29% (inactive) |
| Cc1ccc(-c2csc3ncn(CC(=O)Nc4ccc(F)c(Cl)c4)c(=O)c23)cc1C | -0.0295% (inactive) |

| SMILES | activation |
| --- | --- |
| COc1ccc(NC(=O)N(C)C[C@@H]2OCCCC[C@@H](C)Oc3ccc(N(C)C)cc3C(=O)N([C@H](C)CO)C[C@@H]2C)cc1 | 0.076% (inactive) |
| O=S(=O)(c1ccc(Cl)cc1)c1nc(-c2ccccc2F)oc1NCCN1CCOCC1 | -0.673% (inactive) |
| NC(=O)c1c(NC(=O)c2cnn3c(C(F)F)cc(-c4ccccc4)nc23)sc2c1CCCC2 | -5.98% (inactive) |
| C[C@@H]1CN([C@H](C)CO)C(=O)c2cc(NC(=O)Cc3cn(C)c4ccccc34)ccc2O[C@H]1CN(C)S(C)(=O)=O | -1.87% (inactive) |
| Cc1ccc(S(=O)(=O)Nc2cccc3c2O[C@@H](CN(C)C(=O)Nc2ccccc2)[C@H](C)CN([C@@H](C)CO)C3=O)cc1 | 2.15% (inactive) |
| COc1ccc(S(=O)(=O)N(C)C[C@H]2Oc3ccc(NS(=O)(=O)c4c(C)noc4C)cc3CC(=O)N([C@@H](C)CO)C[C@H]2C)cc1 | -0.136% (inactive) |
| COc1ccc(NC(=O)CSc2nc(-c3cccs3)cc(-c3ccsc3)c2C#N)cc1OC | -6.31% (inactive) |
| O=C(CCc1nc(-c2ccccc2Cl)no1)Nc1ccc(Cl)c(Cl)c1 | 1.17% (inactive) |
| C=CCSc1nc(N)cc(=O)[nH]1 | 0.998% (inactive) |
| C[C@@H]1CN([C@H](C)CO)C(=O)Cc2cc(NS(=O)(=O)c3ccc(Cl)cc3)ccc2O[C@H]1CN(C)S(=O)(=O)c1cccs1 | -2.73% (inactive) |
| O=C(c1ccc(Cl)cc1)n1c(=O)oc2cc(Cl)ccc21 | -0.599% (inactive) |
| Cc1ccccc1NC(=O)CSc1nnc(-c2ccc([N+](=O)[O-])cc2)n1C | 0.454% (inactive) |
| C[C@H]1CN([C@@H](C)CO)C(=O)c2cc(NS(=O)(=O)c3ccc(Cl)cc3)ccc2O[C@H]1CN(C)Cc1ccc(Oc2ccccc2)cc1 | 0.482% (inactive) |
| O=C1Cc2ccc(F)cc2CC1C1=Cc2ccc(F)cc2CC1 (centres undefined) | -8.11% (inactive) |
| Cc1ccc([N+](=O)[O-])cc1N(CC(=O)Nc1ccc(Cl)c(C(F)(F)F)c1)S(C)(=O)=O | 3.56% (inactive) |
| N/C(CSc1nc2ccccc2s1)=N\O | -0.165% (inactive) |
| C[C@@H]1CN([C@H](C)CO)C(=O)Cc2cc(NC(=O)NC3CCCCC3)ccc2O[C@H]1CN(C)S(C)(=O)=O | 2.26% (inactive) |
| CC(C)(C)c1cn2c3ccccc3nc2n1CCN1CCOCC1 | -2.35% (inactive) |
| O=C(c1ccco1)N1CCN(CCOc2ccccc2)CC1 | 4.48% (inactive) |
| COc1ccc(S(=O)(=O)Nc2ccc3c(c2)CC(=O)N([C@H](C)CO)C[C@@H](C)[C@@H](CN(C)C(=O)Nc2cccc4ccccc24)O3)cc1 | 0.476% (inactive) |
| C[C@@H]1CCCCO[C@@H](CN(C)S(=O)(=O)c2cn(C)cn2)[C@@H](C)CN([C@H](C)CO)C(=O)c2cc(NC(=O)c3ccncc3)ccc2O1 | 3.7% (inactive) |
| C[C@@H]1CCCCO[C@H](CN(C)S(=O)(=O)c2cccs2)[C@@H](C)CN([C@H](C)CO)C(=O)c2cc(NC(=O)Nc3ccccc3)ccc2O1 | -1.94% (inactive) |
| COc1ccc(NC(=O)Nc2ccc3c(c2)CC(=O)N([C@@H](C)CO)C[C@H](C)[C@@H](CN(C)Cc2ccc4c(c2)OCO4)O3)cc1 | 0.816% (inactive) |

| SMILES | activation |
| --- | --- |
| COc1ccc(S(=O)(=O)Nc2ccc3c(c2)C(=O)N([C@H](C)CO)C[C@H](C)[C@@H](CN(C)S(C)(=O)=O)OCCCC[C@@H](C)O3)cc1 | 0.638% (inactive) |
| C[C@@H]1CN([C@@H](C)CO)C(=O)c2cc(NC(=O)Nc3ccccc3)ccc2O[C@@H]1CN(C)Cc1ccccc1 | 1.95% (inactive) |
| C[C@@H]1CN([C@H](C)CO)C(=O)c2cc(NS(=O)(=O)c3ccccc3)ccc2O[C@H]1CN(C)C(=O)Nc1ccc2c(c1)OCO2 | 1.11% (inactive) |
| COc1ccc(N(Cc2cc3ccccc3[nH]c2=O)C(=O)c2cccc(OC)c2)cc1 | 1.92% (inactive) |
| C[C@H]1CN([C@@H](C)CO)C(=O)c2cccc(NC(=O)c3cnccn3)c2O[C@@H]1CN(C)Cc1ccc(Oc2ccccc2)cc1 | -2.26% (inactive) |
| Cc1ccc(C23CC4CC(CC(CN)(C4)C2)C3)cc1C | -7.62% (inactive) |
| O=C(Nc1ccccc1)C(=S)Nc1ccccc1 | -0.0947% (inactive) |
| Cc1noc(C)c1NC(=O)N(C)C[C@@H]1Oc2ccc(NC(=O)Nc3ccc(F)cc3)cc2C(=O)N([C@H](C)CO)C[C@@H]1C | -0.0779% (inactive) |
| CN1CCN(S(=O)(=O)c2ccc(NC(=O)C3CC=CCC3C(=O)O)cc2)CC1 (centres undefined) | 1.99% (inactive) |
| Cc1cc(C)c(NC(=O)CSc2nnc(-c3ccccc3)n2-c2ccc(F)cc2)c(C)c1 | 1.56% (inactive) |
| COc1ccc(NC(=O)c2ccc(OCC(=O)Nc3ccccc3F)cc2)cc1Cl | 0.553% (inactive) |
| COc1ccc(NC(=O)N(C)C[C@@H]2Oc3ccc(NC(=O)Nc4ccccc4)cc3CC(=O)N([C@H](C)CO)C[C@@H]2C)cc1 | -0.196% (inactive) |
| CCOC(=O)CCSc1nnc2c3ccccc3n(C)c2n1 | -0.845% (inactive) |
| Cc1noc(C)c1NC(=O)Nc1ccc2c(c1)C(=O)N([C@H](C)CO)C[C@@H](C)[C@@H](CN(C)C(=O)NC(C)C)O2 | 0.338% (inactive) |
| O=C(CSc1nnc(-c2ccccc2)n1-c1ccc(Cl)cc1)Nc1ccc(Cl)cc1 | -11.8% (inactive) |
| CCc1cc(C)cc(OCC(O)Cn2cnc3ccccc32)c1 (centres undefined) | -5.01% (inactive) |
| CN1CCN(C(=O)CCc2nc(-c3ccc(Cl)cc3)no2)CC1 | -0.127% (inactive) |
| O=C(CSc1nnc2ccc3ccccc3n12)Nc1ccc2c(c1)OCCO2 | 0.368% (inactive) |
| c1ccc(Nc2ncnc3sc(-c4ccccc4)cc23)cc1 | -0.968% (inactive) |
| CCCC(=O)Nc1ncnc2c1ncn2[C@@H]1O[C@@H]2OP(=O)(O)OC[C@H]2[C@H]1OC(=O)CCC | 4.46% (inactive) |
| CCOc1ccc2nc(Nc3nc(C)c(Cc4ccc(C)cc4)c(=O)[nH]3)nc(C)c2c1 | -0.875% (inactive) |
| COc1ccc(C(=O)CSc2nnc(-c3cccc(C)c3)n2-c2ccccc2)cc1 | 1.1% (inactive) |
| Cc1ccc(S(=O)(=O)N(C)C[C@@H]2Oc3c(NC(=O)C4CC4)cccc3C(=O)N([C@H](C)CO)C[C@H]2C)cc1 | 1.35% (inactive) |
